Results filed as inconclusive are left out. Activity calls are given as the source filed them. The calls were made as follows, unless noted: active = hit-call score of the fitted dose curve at least 0.9, where 1 is the maximum; inactive = score below 0.9.
Key:
[1] = target: human RAR-related Orphan Receptor gamma (RORg), RORC (gene 6097) (UniProt P51449); assay: ATG_RORg_TRANS: Attagene TRANS-FACTORIAL HepG2 Assay for human RAR-related Orphan Receptor gamma (RORg) (AID 2283011; active = hit-call score of the fitted dose curve at least 0.9, where 1 is the maximum)
How it was run: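 First, HepG2 liver cells were transfected with GAL4-UAS-driven reporter constructs and the RORg-Gal4 fusion. Next, they were treated with chemical for 24 h. Finally, reporter mRNA was quantified by RT-PCR and capillary electrophoresis, with upward activity fitted against DMSO.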

[2] = read-out: E-selectin (Homo sapiens) (UniProt P16581); assay: BSK_3C_Eselectin: BioMAP Diversity Plus: 3C Assay for Eselectin Biomarker Activity (AID 2283015); details: primary human endothelial cells (HUVEC); actives raise or lower the signal
How it was run: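 ELISA read-out of E-selectin on endothelial monolayers after 24 h chemical treatment. Human umbilical vein primary cells served as the system, with DMSO defining baseline activity for bidirectional fitting.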

[3] = read-out: Interleukin-1 alpha (IL1a), IL1A (gene 3552); assay: BSK_BE3C_IL1a: BioMAP Diversity Plus: BE3C Assay for Interleukin-1 alpha (IL1a) Biomarker Activity (AID 2283016); details: primary human bronchial epithelial cells; actives raise or lower the signal
How it was run: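 IL-1a measured by ELISA after 24 h treatment of human primary bronchial epithelial cells, with gain or loss of signal fitted versus DMSO. Parallel cultures stained with SRB gauge overt cytotoxicity.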

[4] = read-out: Monocyte Chemoattractant Protein-1 (MCP1), CCL2 (gene 6347); assay: BSK_3C_MCP1: BioMAP Diversity Plus: 3C Assay for Monocyte Chemoattractant Protein-1 (MCP1) Biomarker Activity (AID 2283017); details: primary human endothelial cells (HUVEC); actives raise or lower the signal
How it was run: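 ELISA read-out of MCP-1 from human umbilical vein endothelial cell cultures harvested 24 h post-dosing. Gain or loss of signal was fitted relative to DMSO.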

[5] = read-out: Human Leukocyte Antigen - DR isotype (HLADR), HLA-DRA (gene 3122); assay: BSK_3C_HLADR: BioMAP Diversity Plus: 3C Assay for Human Leukocyte Antigen - DR isotype (HLADR) Biomarker Activity (AID 2283019); details: primary human endothelial cells (HUVEC); actives raise or lower the signal
How it was run: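 ELISA readout of surface HLA-DR on human umbilical vein endothelium, taken 24 h after chemical treatment. Gain- and loss-of-signal were both fitted relative to DMSO.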

[6] = read-out: Interleukin-8 (IL8), CXCL8 (gene 3576); assay: BSK_3C_IL8: BioMAP Diversity Plus: 3C Assay for Interleukin-8 (IL8) Biomarker Activity (AID 2283020); details: primary human endothelial cells (HUVEC); actives raise or lower the signal
How it was run: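 IL-8 was measured by ELISA in HUVEC cultures 24 h after chemical dosing, with gain or loss of signal fitted relative to DMSO. Parallel SRB total-protein staining tracked overt cytotoxicity.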

[7] = read-out: Monokine induced gamma interferon (MIG), CXCL9 (gene 4283); assay: BSK_3C_MIG: BioMAP Diversity Plus: 3C Assay for Monokine induced gamma interferon (MIG) Biomarker Activity (AID 2283021); details: primary human endothelial cells (HUVEC); actives raise or lower the signal;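 as to AC50: MIG protein level measured by immunoassay in the treated endothelial cultures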
How it was run: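 ELISA measurement of MIG in human umbilical vein endothelial cells 24 h after treatment. Cytotoxicity tracked by SRB staining in parallel cultures; gain or loss of signal fitted relative to DMSO.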

[8] = BSK_3C_SRB: Viability Assessment in the BioMAP Diversity Plus: 3C Assay (AID 2283023); details: primary human endothelial cells (HUVEC);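 also: fitted both ways against DMSO so a hit may be signal rise or drop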
How it was run: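 Absorbance at 560 nm of sulforhodamine B-stained (0.1%) total protein served as a cytotoxicity readout in human umbilical vein endothelial cells, 24 h after chemical treatment. Signal was fitted bidirectionally relative to DMSO.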

[9] = read-out: Matrix Metallopeptidase 1 (MMP1), MMP1 (gene 4312); assay: BSK_BE3C_MMP1: BioMAP Diversity Plus: BE3C Assay for Matrix Metallopeptidase 1 (MMP1) Biomarker Activity (AID 2283024); details: primary human bronchial epithelial cells; actives raise or lower the signal
How it was run: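 ELISA measurement of MMP-1 after 24 h compound exposure of primary human bronchial epithelial cells. Changes in either direction fitted relative to DMSO; parallel SRB staining checked overt cytotoxicity.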

[10] = BSK_3C_Vis: BioMAP Diversity Plus: 3C Assay for Morphology Visualization (AID 2283025); details: primary human endothelial cells (HUVEC);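 also: fitted both ways so gain or loss versus DMSO counts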;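 as to AC50: light microscopy image of cell morphology used as background control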
How it was run: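 Light-microscopy visualization of HUVEC cultures at 24 h post-treatment, with DMSO as baseline for bidirectional fitting.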

[11] = read-out: Pselectin, SELP (gene 6403); assay: BSK_4H_Pselectin: BioMAP Diversity Plus: 4H Assay for Pselectin Biomarker Activity (AID 2283026); details: primary human endothelial cells (HUVEC); actives raise or lower the signal
How it was run: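 ELISA of surface P-selectin on HUVEC, 24 h after dosing, with parallel SRB staining (0.1% after 10% TCA fixation, 560 nm) for overt cytotoxicity. Activity fitted in both directions relative to DMSO.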

[12] = BSK_4H_SRB: Viability Assessment in the BioMAP Diversity Plus: 4H Assay (AID 2283027); details: primary human endothelial cells (HUVEC);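 also: cells exposed to compound for 24 h before staining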;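 as to AC50: curves fitted both ways versus DMSO so AC50 may be loss or gain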
How it was run: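 HUVEC, 24 h post-dose; 10% TCA fix, 0.1% SRB stain, A560 nm. Total protein = overt cytotoxicity, parallel to biomarker read. Bidirectional fit vs DMSO baseline.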

[13] = BSK_BE3C_SRB: Viability Assessment in the BioMAP Diversity Plus: BE3C Assay (AID 2283028); details: primary human bronchial epithelial cells;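 as to AC50: fitted both ways so AC50 may mark signal gain or loss versus DMSO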
How it was run: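 Cells (human bronchial epithelial, primary) are treated with chemicals, and after 24 h the parallel cultures are fixed in 10% TCA. These are then stained with 0.1% SRB and read at 560 nm. Gain or loss of signal is fitted relative to DMSO.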

[14] = read-out: Thrombomodulin, THBD (gene 7056); assay: BSK_3C_Thrombomodulin: BioMAP Diversity Plus: 3C Assay for Thrombomodulin Biomarker Activity (AID 2283029); details: primary human endothelial cells (HUVEC); actives raise or lower the signal
How it was run: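 ELISA measurement of thrombomodulin on HUVEC surface 24 h after chemical dosing; activity fitted in both directions relative to DMSO vehicle.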

[15] = target: Retinoic acid receptor RXR-alpha (Homo sapiens) (UniProt P19793); assay: ATG_RXRa_TRANS: Attagene TRANS-FACTORIAL HepG2 Assay for human Retinoid X Receptor alpha (RXRa) (AID 2283012; active = hit-call score of the fitted dose curve at least 0.9, where 1 is the maximum)
How it was run: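 TRANS format reporting activity of exogenous RXRa-Gal4 chimera in transiently transfected HepG2, 24 h exposure. Reporter transcripts quantified by RT-PCR with capillary electrophoresis, with gain of signal scored relative to DMSO.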

[16] = target: human Retinoid X Receptor beta (RXRb), RXRB (gene 6257) (UniProt P28702); assay: ATG_RXRb_TRANS: Attagene TRANS-FACTORIAL HepG2 Assay for human Retinoid X Receptor beta (RXRb) (AID 2283013; active = hit-call score of the fitted dose curve at least 0.9, where 1 is the maximum)
How it was run: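 Readout is reporter transcript induction after 24 h dosing. It is measured by RT-PCR of total RNA followed by fluorescent capillary electrophoresis. HepG2 liver cells carry transfected multiple reporter units driven by an exogenous RXRb-Gal4 fusion; activity is relative to DMSO.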

[17] = target: human Thyroid Receptor alpha (THRa1), THRA (gene 7067) (UniProt P10827); assay: ATG_THRa1_TRANS: Attagene TRANS-FACTORIAL HepG2 Assay for human Thyroid Receptor alpha (THRa1) (AID 2283014; active = hit-call score of the fitted dose curve at least 0.9, where 1 is the maximum)
How it was run: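 Reporter transcript induction, read by capillary electrophoresis of 6-FAM-labelled RT-PCR products, reflects activity of a transfected THRa1-Gal4 fusion in HepG2 liver cells. Cells were dosed for 24 h; activity was fitted in the positive direction against DMSO.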

[18] = read-out: Monocyte Chemoattractant Protein-1 (MCP1), CCL2 (gene 6347); assay: BSK_4H_MCP1: BioMAP Diversity Plus: 4H Assay for Monocyte Chemoattractant Protein-1 (MCP1) Biomarker Activity (AID 2283018); details: primary human endothelial cells (HUVEC); actives raise or lower the signal
How it was run: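 ELISA of MCP-1 (CCL2) 24 h after chemical dosing of HUVEC in the BioMAP 4H system. Gain or loss versus DMSO fitted; parallel SRB staining (560 nm) tracked overt cytotoxicity.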

[19] = target: human Vitamin D Receptor (VDR), VDR (gene 7421) (UniProt P11473); assay: ATG_VDR_TRANS: Attagene TRANS-FACTORIAL HepG2 Assay for human Vitamin D Receptor (VDR) (AID 2283022; active = hit-call score of the fitted dose curve at least 0.9, where 1 is the maximum)
How it was run: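 Steps: transfect HepG2 with GAL4-UAS-driven reporter constructs; dose compounds 24 h; isolate RNA, reverse-transcribe, PCR-amplify with 6-FAM-labelled primer extension and HpaI digestion; quantify fragments by capillary electrophoresis relative to DMSO.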

Measured: AC50

Sequence of human Retinoid X Receptor beta (RXRb), RXRB (gene 6257) (P28702 whole entry, looked up, the tested form may be a part): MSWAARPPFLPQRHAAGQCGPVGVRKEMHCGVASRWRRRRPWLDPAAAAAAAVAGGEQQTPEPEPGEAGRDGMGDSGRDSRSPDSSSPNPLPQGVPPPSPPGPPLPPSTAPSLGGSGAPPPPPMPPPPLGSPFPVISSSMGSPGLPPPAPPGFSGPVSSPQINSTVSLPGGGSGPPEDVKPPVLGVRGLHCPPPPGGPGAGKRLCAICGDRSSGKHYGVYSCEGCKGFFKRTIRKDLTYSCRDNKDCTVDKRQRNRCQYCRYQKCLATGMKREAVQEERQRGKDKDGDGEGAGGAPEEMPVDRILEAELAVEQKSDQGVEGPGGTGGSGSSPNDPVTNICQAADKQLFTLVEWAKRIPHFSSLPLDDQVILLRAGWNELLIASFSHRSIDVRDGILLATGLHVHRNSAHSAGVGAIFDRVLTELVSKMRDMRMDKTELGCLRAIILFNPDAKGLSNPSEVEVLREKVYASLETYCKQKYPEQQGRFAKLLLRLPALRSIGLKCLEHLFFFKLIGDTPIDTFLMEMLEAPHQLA
Sequence of Retinoic acid receptor RXR-alpha (Homo sapiens) (P19793 whole entry, looked up, the tested form may be a part): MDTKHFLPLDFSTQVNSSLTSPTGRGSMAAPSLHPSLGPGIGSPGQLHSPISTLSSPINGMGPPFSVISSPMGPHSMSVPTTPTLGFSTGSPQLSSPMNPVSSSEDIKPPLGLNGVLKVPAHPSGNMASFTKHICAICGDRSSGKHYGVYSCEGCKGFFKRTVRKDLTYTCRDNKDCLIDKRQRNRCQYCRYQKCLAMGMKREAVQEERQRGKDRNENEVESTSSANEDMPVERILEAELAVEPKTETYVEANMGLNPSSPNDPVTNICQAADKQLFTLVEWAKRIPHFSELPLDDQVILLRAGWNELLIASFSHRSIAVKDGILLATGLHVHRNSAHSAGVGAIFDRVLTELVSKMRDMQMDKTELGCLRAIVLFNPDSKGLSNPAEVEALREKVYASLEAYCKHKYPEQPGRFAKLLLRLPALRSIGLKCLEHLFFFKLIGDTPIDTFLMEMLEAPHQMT
Sequence of E-selectin (Homo sapiens) (P16581 whole entry, looked up): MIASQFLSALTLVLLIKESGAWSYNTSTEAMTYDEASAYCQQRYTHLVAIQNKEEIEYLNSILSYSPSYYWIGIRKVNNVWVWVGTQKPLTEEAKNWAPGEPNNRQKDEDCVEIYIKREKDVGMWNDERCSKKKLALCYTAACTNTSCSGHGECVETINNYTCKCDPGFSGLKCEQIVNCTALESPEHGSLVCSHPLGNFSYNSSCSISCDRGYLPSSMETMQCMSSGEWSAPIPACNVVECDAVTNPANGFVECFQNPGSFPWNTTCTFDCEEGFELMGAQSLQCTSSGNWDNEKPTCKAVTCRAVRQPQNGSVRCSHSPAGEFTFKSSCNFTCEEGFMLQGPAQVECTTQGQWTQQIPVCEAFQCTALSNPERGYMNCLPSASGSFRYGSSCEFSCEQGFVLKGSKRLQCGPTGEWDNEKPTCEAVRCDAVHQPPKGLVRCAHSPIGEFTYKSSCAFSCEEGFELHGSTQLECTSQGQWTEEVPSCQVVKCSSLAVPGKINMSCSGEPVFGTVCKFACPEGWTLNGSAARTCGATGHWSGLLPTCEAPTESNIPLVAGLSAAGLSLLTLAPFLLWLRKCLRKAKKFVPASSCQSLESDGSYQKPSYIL
Sequence of human Thyroid Receptor alpha (THRa1), THRA (gene 7067) (P10827 whole entry, looked up, the tested form may be a part): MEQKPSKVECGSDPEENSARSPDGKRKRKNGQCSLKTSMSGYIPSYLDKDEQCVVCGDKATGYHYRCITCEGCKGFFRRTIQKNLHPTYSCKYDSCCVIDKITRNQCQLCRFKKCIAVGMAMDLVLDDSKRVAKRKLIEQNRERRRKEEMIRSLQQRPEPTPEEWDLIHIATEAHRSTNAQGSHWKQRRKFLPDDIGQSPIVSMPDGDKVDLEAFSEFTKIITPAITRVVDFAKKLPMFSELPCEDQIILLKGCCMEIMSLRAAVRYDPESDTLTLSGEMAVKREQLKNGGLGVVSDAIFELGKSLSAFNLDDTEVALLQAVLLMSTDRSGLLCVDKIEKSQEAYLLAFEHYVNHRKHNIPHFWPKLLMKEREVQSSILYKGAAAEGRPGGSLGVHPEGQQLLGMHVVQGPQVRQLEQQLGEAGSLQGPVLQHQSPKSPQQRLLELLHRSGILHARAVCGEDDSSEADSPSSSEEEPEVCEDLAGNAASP
Sequence of human Vitamin D Receptor (VDR), VDR (gene 7421) (P11473 whole entry, looked up, the tested form may be a part): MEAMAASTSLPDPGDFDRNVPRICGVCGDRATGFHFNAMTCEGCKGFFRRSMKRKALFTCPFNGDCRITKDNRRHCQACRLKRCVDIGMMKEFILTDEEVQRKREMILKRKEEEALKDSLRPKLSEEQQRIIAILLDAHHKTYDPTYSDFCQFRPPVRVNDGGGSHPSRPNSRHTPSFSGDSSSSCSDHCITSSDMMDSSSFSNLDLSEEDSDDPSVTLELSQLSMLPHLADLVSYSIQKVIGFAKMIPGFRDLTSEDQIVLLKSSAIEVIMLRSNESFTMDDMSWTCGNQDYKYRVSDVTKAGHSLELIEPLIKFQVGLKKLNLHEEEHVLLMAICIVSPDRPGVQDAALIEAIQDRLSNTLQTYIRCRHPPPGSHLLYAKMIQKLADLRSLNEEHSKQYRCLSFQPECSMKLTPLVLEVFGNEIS
Sequence of human RAR-related Orphan Receptor gamma (RORg), RORC (gene 6097) (P51449 whole entry, looked up, the tested form may be a part): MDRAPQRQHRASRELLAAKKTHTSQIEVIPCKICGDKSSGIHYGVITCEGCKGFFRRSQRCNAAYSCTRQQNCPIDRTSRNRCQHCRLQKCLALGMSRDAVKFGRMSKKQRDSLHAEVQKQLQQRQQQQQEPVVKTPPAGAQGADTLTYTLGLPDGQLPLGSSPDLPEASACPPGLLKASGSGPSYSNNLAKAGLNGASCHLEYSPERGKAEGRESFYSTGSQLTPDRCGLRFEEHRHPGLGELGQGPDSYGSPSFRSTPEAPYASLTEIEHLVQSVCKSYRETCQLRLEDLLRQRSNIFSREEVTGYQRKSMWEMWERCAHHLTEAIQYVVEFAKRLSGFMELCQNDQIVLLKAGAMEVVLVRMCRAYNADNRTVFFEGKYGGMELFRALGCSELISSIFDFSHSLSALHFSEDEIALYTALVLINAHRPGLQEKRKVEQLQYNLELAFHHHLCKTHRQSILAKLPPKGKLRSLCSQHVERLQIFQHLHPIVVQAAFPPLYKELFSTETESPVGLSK

CCOP(=O)(OCC)Oc1cc(C)nc(C(C)C)n1
active: [5] 20 µM | [10] 39 µM
not listed: [15] | [16] | [17] | [18] | [19]
inactive: all other assays above

CC(C)[C@H](C(=O)O[C@H](C#N)c1cccc(Oc2ccccc2)c1)c1ccc(Cl)cc1
active: [5] 12.9 µM | [8] 5.72 µM
not listed: [13] | [18] | [19]
inactive: all other assays above

COc1cccc(C(=O)NN(C(=O)c2cc(C)cc(C)c2)C(C)(C)C)c1C
active: [10] 39 µM
not listed: [1] | [15] | [16] | [17] | [19]
inactive: all other assays above

CCc1cccc(C)c1N(C(=O)CCl)C(C)COC (configuration not stated)
active: [10] 39 µM | [11] 13.6 µM
not listed: [1] | [15] | [17]
inactive: all other assays above

C=C(C)[C@H]1Cc2c(ccc3c2O[C@@H]2COc4cc(OC)c(OC)cc4[C@@H]2C3=O)O1
inactive: [1] | [16] | [3] | [7] | [9] | [13] | [14]
active: [17] 0.24 µM | [2] 20 µM | [4] 34.8 µM | [5] 3.82 µM | [6] 20 µM | [8] 12.9 µM | [10] 0.468 µM | [11] 10.3 µM | [12] 3.9 µM

Cc1cc(C2CC2)nc(Nc2ccccc2)n1
active: [16] 75.3 µM | [17] 64 µM | [4] 32.1 µM | [5] 15.2 µM | [8] 24.8 µM | [10] 37.5 µM | [14] 33.7 µM
not listed: [18]
inactive: all other assays above

C[Si](Cn1cncn1)(c1ccc(F)cc1)c1ccc(F)cc1
active: [8] 17.9 µM | [10] 39 µM
not listed: [1] | [17] | [18]
inactive: all other assays above

CC(COc1ccc(Oc2ccccc2)cc1)Oc1ccccn1 (configuration not stated)
active: [5] 21 µM | [8] 20 µM
not listed: [15] | [16] | [17] | [18]
inactive: all other assays above

CON=C(C(=O)OC)c1ccccc1CON=C(C)c1cccc(C(F)(F)F)c1
active: [2] 2.35 µM | [4] 3.3 µM | [18] 2.81 µM | [5] 2.82 µM | [6] 1.76 µM | [8] 10.4 µM | [12] 5.67 µM | [14] 3.92 µM
not listed: [1] | [19]
inactive: all other assays above

N#CSCSC#N
inactive: [15] | [17] | [3] | [9] | [13]
active: [2] 10.9 µM | [4] 8.34 µM | [18] 7.62 µM | [6] 11.7 µM | [7] 10.8 µM | [8] 4.78 µM | [10] 5.45 µM | [11] 5.1 µM | [12] 10.2 µM | [14] 13.5 µM

CCOP(=S)(OCC)Oc1cc(C)nc(C(C)C)n1
not listed: [1] | [18] | [19]
inactive: all other assays above

C[N+]1(C)CCCCC1
not listed: [18] | [19]
inactive: all other assays above

CCOC(=O)CC(SP(=O)(OC)OC)C(=O)OCC (configuration not stated)
not listed: [1] | [18] | [19]
inactive: all other assays above

CCC(=O)Nc1ccc(Cl)c(Cl)c1
active: [5] 6.03 µM | [10] 9.8 µM
not listed: [17] | [18] | [19]
inactive: all other assays above

CCc1cccc(CC)c1N(COC)C(=O)CCl
active: [2] 21.2 µM | [4] 14.4 µM | [18] 22 µM | [5] 20 µM | [8] 20 µM | [10] 39 µM | [11] 14.9 µM | [12] 14.8 µM
inactive: [15] | [17] | [3] | [6] | [7] | [9] | [13] | [14]

COP(=O)(OC)OC(Br)C(Cl)(Cl)Br (configuration not stated)
active: [2] 30.1 µM | [3] 29.8 µM | [4] 35.6 µM | [18] 30.1 µM | [5] 14.9 µM | [6] 34.9 µM | [7] 35.2 µM | [8] 28.8 µM | [10] 16.3 µM | [11] 13.2 µM | [12] 29 µM | [13] 25 µM
inactive: [9] | [14]
